Compounds with a hit are over-represented: about 2.3% of the library has one in this group of screens.
MCL1-BIM inh: inhibitors of MCL1 binding to BIM-BH3, primary screen, biochemical, fluorescence polarization; GST-MCL1 / FITC-Bim-BH3 fluorescence polarization; inhibition, % at 10.9 µM; actives 0.68% (n = 320,000); AID 2057, 2009;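 active means inhibition above the mean inhibition of all tested compounds plus 3 SD, set per campaign, cut at about 40% in these data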;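 further: higher means more loss of mP so more displacement of Bim peptide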
Target sequence (Q07820 whole entry, looked up): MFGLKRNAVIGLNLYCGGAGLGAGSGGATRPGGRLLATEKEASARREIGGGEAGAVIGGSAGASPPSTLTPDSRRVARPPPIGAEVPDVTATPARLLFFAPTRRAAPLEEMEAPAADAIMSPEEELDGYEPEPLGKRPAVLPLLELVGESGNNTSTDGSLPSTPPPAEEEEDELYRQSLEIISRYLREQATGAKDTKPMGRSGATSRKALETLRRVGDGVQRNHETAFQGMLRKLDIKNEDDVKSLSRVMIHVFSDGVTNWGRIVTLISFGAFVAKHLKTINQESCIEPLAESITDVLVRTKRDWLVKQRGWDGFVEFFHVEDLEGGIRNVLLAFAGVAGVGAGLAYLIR
GLD-1 TGE inh: GLD-1/TGE RNA complex disruptors, primary screen, biochemical, fluorescence polarization. purified GLD-1 + fluorescein TGE RNA. actives 0.44% (n = 320,000). inhibition, % at 5.96 µM. Female germline-specific tumor suppressor gld-1 (Caenorhabditis elegans), Q17339;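 active means percent inhibition above a per-plate cutoff, the plate mean of test compounds plus 3 SD, cut at about 30% in these data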
BCLXL inh: inhibitors of human Bcl-xL, primary screen, biochemical, fluorescence polarization, HTS; Bcl-2-like protein 1 (Homo sapiens), Q07817; AID 2129, 2009; inhibition, % at 10.9 µM; actives 0.7% (n = 320,000); GST-Bcl-xL / FITC-Bim BH3 peptide fluorescence polarization;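 active means inhibition above the mean of all tested compounds plus 3 SD, cutoff set per campaign, cut at about 30% in these data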;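 further: inhibitors lower millipolarization by displacing the labeled peptide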
Target sequence (Q07817 whole entry, looked up): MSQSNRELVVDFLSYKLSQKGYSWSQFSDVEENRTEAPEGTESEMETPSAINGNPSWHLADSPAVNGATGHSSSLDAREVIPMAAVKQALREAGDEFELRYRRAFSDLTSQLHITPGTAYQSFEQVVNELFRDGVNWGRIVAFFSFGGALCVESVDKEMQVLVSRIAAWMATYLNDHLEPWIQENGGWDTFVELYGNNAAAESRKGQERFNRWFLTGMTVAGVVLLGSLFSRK
Mcl1-Bid inh: Mcl-1/Bid binding inhibitors, primary screen, biochemical, TR-FRET, 1536-well; Induced myeloid leukemia cell differentiation protein Mcl-1 (Homo sapiens), Q07820; TR-FRET Mcl-1/Bid-Dy647 peptide binding; inhibition, % at 21.7 µM; actives 0.97% (n = 220,000);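 active means compounds that cut the binding signal by more than half at the single screening dose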;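 further: His-tagged Mcl-1 with europium anti-His antibody binding Bid BH3 peptide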
Bim-Mcl-1: inhibitors of Bim peptide binding to Mcl-1, primary screen, biochemical, bead-based flow cytometry, multiplex; inhibition, % at 10 µM; Induced myeloid leukemia cell differentiation protein Mcl-1 (Homo sapiens), Q07820; Bim peptide-Mcl-1 binding; actives 0.1% (n = 190,000); in the data active means inhibition above about 40%
Mcl1 Noxa PPI: Mcl-1/Noxa binding inhibitors, primary screen, biochemical, TR-FRET, 1536-well | TR-FRET Mcl-1/Noxa peptide binding, 2 h | actives 1.5% (n = 220,000) | inhibition, % at 21.7 µM | Induced myeloid leukemia cell differentiation protein Mcl-1 (Homo sapiens), Q07820 | AID 1022, 2008;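 active means compounds that cut the protein-peptide binding signal by more than 50% relative to plate controls in a single-dose test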;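 further: His-tagged Mcl-1 with rhodamine Noxa BH3 peptide and terbium anti-His antibody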
Hits are given with their value.

For Cn1cc(Cl)c(C(=O)Nc2nc3ccc([N+](=O)[O-])cc3s2)n1 the results were MCL1-BIM inh inactive, GLD-1 TGE inh inactive, BCLXL inh inactive, Mcl1-Bid inh 52, Bim-Mcl-1 inactive and Mcl1 Noxa PPI 62.
Cc1cn(CC2COC(C)(C)O2)c(=O)[nH]c1=O (centres undefined) was read as MCL1-BIM inh inactive, GLD-1 TGE inh inactive, BCLXL inh inactive, Mcl1-Bid inh inactive, Bim-Mcl-1 inactive and Mcl1 Noxa PPI 73.
Screening Cc1ccc(C)c(C(=O)COC(=O)CCCC(=O)Nc2cc(C(F)(F)F)ccc2Cl)c1 returned MCL1-BIM inh inactive, GLD-1 TGE inh inactive, BCLXL inh inactive, Mcl1-Bid inh 94, Bim-Mcl-1 inactive and Mcl1 Noxa PPI inactive.
For CCn1cnc2cc(NCc3ccc(OC)cc3)ccc21 the results were MCL1-BIM inh inactive, GLD-1 TGE inh inactive, BCLXL inh inactive, Mcl1-Bid inh inactive, Bim-Mcl-1 inactive and Mcl1 Noxa PPI inactive.
C/C(=N\O)C(C)(C)Nc1ccccc1F was read as MCL1-BIM inh inactive, GLD-1 TGE inh inactive, BCLXL inh inactive, Mcl1-Bid inh inactive and Mcl1 Noxa PPI inactive.
COc1ccc(-c2csc(NC(=S)NC(=O)c3cccs3)n2)cc1Br was read as MCL1-BIM inh inactive, GLD-1 TGE inh inactive, BCLXL inh inactive, Mcl1-Bid inh inactive and Mcl1 Noxa PPI inactive.
Screening Cc1cccc(NC(=O)CSc2nc(=O)n(CCCN3CCOCC3)c3c2CCCC3)c1 returned MCL1-BIM inh inactive, GLD-1 TGE inh inactive and BCLXL inh inactive.
For Oc1cccc(/C=N/NC(=S)Nc2cccnc2)c1O the results were MCL1-BIM inh inactive, GLD-1 TGE inh inactive, BCLXL inh inactive, Mcl1-Bid inh inactive, Bim-Mcl-1 inactive and Mcl1 Noxa PPI 66.
CCOC(=O)c1sc2nc3c(SCC(=O)O)cc(C(=O)c4ccccc4O)cn3c(=O)c2c1C was read as MCL1-BIM inh inactive, GLD-1 TGE inh inactive, BCLXL inh inactive, Mcl1-Bid inh inactive, Bim-Mcl-1 inactive and Mcl1 Noxa PPI 65.9.
For CCN1C(=O)/C(=C/c2cccs2)SC1=Nc1ccc(OC)cc1 the results were MCL1-BIM inh inactive, GLD-1 TGE inh inactive, BCLXL inh inactive, Mcl1-Bid inh 97.2, Bim-Mcl-1 inactive and Mcl1 Noxa PPI inactive.
For CC12CCC(=O)N1C(C(=O)Nc1ccc(SC(F)F)cc1)CS2 (centres undefined) the results were MCL1-BIM inh inactive, GLD-1 TGE inh inactive and BCLXL inh inactive.
`O=C1/C(=C\c2ccc(O)cc2)SC(=S)N1c1cccnc1` gave MCL1-BIM inh inactive, GLD-1 TGE inh inactive, BCLXL inh inactive, Mcl1-Bid inh inactive, Bim-Mcl-1 inactive and Mcl1 Noxa PPI 73.
For COc1ccc(CCNc2nc(=S)[nH]c3cc(OC)c(OC)cc23)cc1OC the results were MCL1-BIM inh inactive, GLD-1 TGE inh inactive, BCLXL inh inactive, Mcl1-Bid inh inactive, Bim-Mcl-1 inactive and Mcl1 Noxa PPI 80.
`Cc1ccc2nc(-c3ccc(NC(=O)CCS(=O)(=O)c4ccccc4)cc3)sc2c1` gave MCL1-BIM inh inactive, GLD-1 TGE inh inactive, BCLXL inh inactive, Mcl1-Bid inh inactive, Bim-Mcl-1 inactive and Mcl1 Noxa PPI inactive.
For CCN1/C(=C/c2cc[n+](C)cc2)C=Cc2cc(C)ccc21 the results were MCL1-BIM inh inactive, GLD-1 TGE inh inactive, BCLXL inh inactive, Mcl1-Bid inh inactive, Bim-Mcl-1 inactive and Mcl1 Noxa PPI 56.
`CC(OC(=O)c1ccc2c(=O)n3c(nc2c1)CCCCC3)C(=O)Nc1ccc(Cl)cn1` (centres undefined) gave MCL1-BIM inh inactive, GLD-1 TGE inh inactive, BCLXL inh inactive, Mcl1-Bid inh inactive, Bim-Mcl-1 inactive and Mcl1 Noxa PPI inactive.
Screening CC(=O)Nc1ccc(NC(=O)CSc2ccccn2)cc1 returned MCL1-BIM inh inactive, GLD-1 TGE inh inactive, BCLXL inh inactive, Mcl1-Bid inh inactive, Bim-Mcl-1 inactive and Mcl1 Noxa PPI inactive.
Screening CC(SCC(=O)Nc1ccccc1Br)c1nc2ccccc2c(=O)[nH]1 (centres undefined) returned GLD-1 TGE inh inactive.
`O=[N+]([O-])c1ccccc1/C=C/C=N/n1c(-c2cc(-c3ccccc3)n[nH]2)n[nH]c1=S` gave MCL1-BIM inh inactive, GLD-1 TGE inh inactive, BCLXL inh inactive, Mcl1-Bid inh inactive and Mcl1 Noxa PPI 57.8.
`CCCN1CC=C2C(C#N)=C(N)C(C#N)(C#N)C(c3cccc(OC)c3OC)C2C1` (centres undefined) gave MCL1-BIM inh 140, GLD-1 TGE inh 104, BCLXL inh 129, Mcl1-Bid inh inactive, Bim-Mcl-1 inactive and Mcl1 Noxa PPI inactive.
Screening CCOc1ccc(NC(=S)NN2C(C)CCCC2C)cc1 (centres undefined) returned MCL1-BIM inh inactive, GLD-1 TGE inh inactive, BCLXL inh inactive, Mcl1-Bid inh 57.1, Bim-Mcl-1 inactive and Mcl1 Noxa PPI inactive.
CN(C)S(=O)(=O)c1ccc(N2CCCC2)c(C(=O)NNC(=O)c2ccc(F)cc2)c1 was read as MCL1-BIM inh inactive, GLD-1 TGE inh inactive and BCLXL inh inactive.
`Cc1cc(OCC(=O)OCC(=O)NCc2ccco2)ccc1Cl` gave MCL1-BIM inh inactive, GLD-1 TGE inh inactive and BCLXL inh inactive.
For CC(C)OCCCNC(=O)c1c(N)n(/N=C/c2cccs2)c2nc3ccccc3nc12 the results were MCL1-BIM inh inactive, GLD-1 TGE inh inactive, BCLXL inh inactive, Mcl1-Bid inh 61, Bim-Mcl-1 inactive and Mcl1 Noxa PPI inactive.
Screening O=S(=O)(c1ccccc1F)N1CCN(Cc2nc3ccccc3[nH]2)CC1 returned MCL1-BIM inh inactive, GLD-1 TGE inh inactive, BCLXL inh inactive, Mcl1-Bid inh 79, Bim-Mcl-1 inactive and Mcl1 Noxa PPI inactive.
`CCOc1ccc(S(=O)(=O)N2CCN(C(=O)c3ccncc3)CC2)cc1` gave MCL1-BIM inh inactive, GLD-1 TGE inh inactive and BCLXL inh inactive.
`O=C(COC(=O)CCS(=O)(=O)c1ccc(Cl)cc1)Nc1ncc(Cl)cc1Cl` gave MCL1-BIM inh inactive, GLD-1 TGE inh inactive, BCLXL inh inactive, Mcl1-Bid inh 93, Bim-Mcl-1 inactive and Mcl1 Noxa PPI inactive.
